This is a sample that favours compounds with a hit; in the whole collection about 2.3% have one here.
H9c2 protect – modulators protecting cardiomyocytes from myocardial damage; H9c2 cardiomyocytes, H2O2 injury protection, ATPLite, 2 h; protection from H2O2 cell death, % at 20 µM; 360,000 tested, 0.63% active; AID 588492;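 active = compounds giving at least 50% protection of heart cells from peroxide-induced death in the single-dose screen, raw or plate-pattern-corrected value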;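 note: 0% = DMSO wells with peroxide and 100% = DMSO wells without peroxide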
TAG inh – reduces triacylglycerol accumulation in H9c2 cells; Nile Red lipid (TAG) fluorescence; cells loaded with 200 µM oleic acid; inhibition, % at 12.5 µM; AID 651582; 230,000 tested, 0.66% active;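 active = pattern-corrected inhibition of lipid staining of at least 50% with the nuclear-stain viability signal not falling by more than 50%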;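 note: 0% = DMSO wells and 100% = triacsin C control wells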
Calpain2 inh – calpain II (pig) inhibition. 220,000 tested, 0.37% active. purified calpain II, fluorogenic peptide substrate, 30 min. inhibition, % at 16 µM;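 active = inhibition above about 50%, limit read from the data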
MIN6 prolif – MIN6 beta-cell proliferation induction; MIN6 cells proliferation, ATPlite luminescence, 48 h; cells starved in 0.2% serum; 100% = growth in 10% serum; proliferation, % at 10 µM; 330,000 tested, 0.29% active; AID 2380;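 active = compounds whose signal lies at least 3.5 SD above the mean of all wells on their plate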;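 note: 0% = DMSO-treated cells in low-serum medium and 100% = 10% serum control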
FAS TE block – FAS thioesterase (human) inhibition; recombinant FAS-TE, OMFH fluorogenic substrate, fluorescence endpoint; inhibition, % at 15 µM; P49327; AID 602261; 360,000 tested, 0.67% active;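 active = compounds whose normalised, plate-corrected inhibition of enzyme fluorescence in the single-dose primary screen is 50% or more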;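 note: 0% = DMSO with enzyme and 100% = substrate without enzyme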
Target sequence (P49327 whole entry, looked up): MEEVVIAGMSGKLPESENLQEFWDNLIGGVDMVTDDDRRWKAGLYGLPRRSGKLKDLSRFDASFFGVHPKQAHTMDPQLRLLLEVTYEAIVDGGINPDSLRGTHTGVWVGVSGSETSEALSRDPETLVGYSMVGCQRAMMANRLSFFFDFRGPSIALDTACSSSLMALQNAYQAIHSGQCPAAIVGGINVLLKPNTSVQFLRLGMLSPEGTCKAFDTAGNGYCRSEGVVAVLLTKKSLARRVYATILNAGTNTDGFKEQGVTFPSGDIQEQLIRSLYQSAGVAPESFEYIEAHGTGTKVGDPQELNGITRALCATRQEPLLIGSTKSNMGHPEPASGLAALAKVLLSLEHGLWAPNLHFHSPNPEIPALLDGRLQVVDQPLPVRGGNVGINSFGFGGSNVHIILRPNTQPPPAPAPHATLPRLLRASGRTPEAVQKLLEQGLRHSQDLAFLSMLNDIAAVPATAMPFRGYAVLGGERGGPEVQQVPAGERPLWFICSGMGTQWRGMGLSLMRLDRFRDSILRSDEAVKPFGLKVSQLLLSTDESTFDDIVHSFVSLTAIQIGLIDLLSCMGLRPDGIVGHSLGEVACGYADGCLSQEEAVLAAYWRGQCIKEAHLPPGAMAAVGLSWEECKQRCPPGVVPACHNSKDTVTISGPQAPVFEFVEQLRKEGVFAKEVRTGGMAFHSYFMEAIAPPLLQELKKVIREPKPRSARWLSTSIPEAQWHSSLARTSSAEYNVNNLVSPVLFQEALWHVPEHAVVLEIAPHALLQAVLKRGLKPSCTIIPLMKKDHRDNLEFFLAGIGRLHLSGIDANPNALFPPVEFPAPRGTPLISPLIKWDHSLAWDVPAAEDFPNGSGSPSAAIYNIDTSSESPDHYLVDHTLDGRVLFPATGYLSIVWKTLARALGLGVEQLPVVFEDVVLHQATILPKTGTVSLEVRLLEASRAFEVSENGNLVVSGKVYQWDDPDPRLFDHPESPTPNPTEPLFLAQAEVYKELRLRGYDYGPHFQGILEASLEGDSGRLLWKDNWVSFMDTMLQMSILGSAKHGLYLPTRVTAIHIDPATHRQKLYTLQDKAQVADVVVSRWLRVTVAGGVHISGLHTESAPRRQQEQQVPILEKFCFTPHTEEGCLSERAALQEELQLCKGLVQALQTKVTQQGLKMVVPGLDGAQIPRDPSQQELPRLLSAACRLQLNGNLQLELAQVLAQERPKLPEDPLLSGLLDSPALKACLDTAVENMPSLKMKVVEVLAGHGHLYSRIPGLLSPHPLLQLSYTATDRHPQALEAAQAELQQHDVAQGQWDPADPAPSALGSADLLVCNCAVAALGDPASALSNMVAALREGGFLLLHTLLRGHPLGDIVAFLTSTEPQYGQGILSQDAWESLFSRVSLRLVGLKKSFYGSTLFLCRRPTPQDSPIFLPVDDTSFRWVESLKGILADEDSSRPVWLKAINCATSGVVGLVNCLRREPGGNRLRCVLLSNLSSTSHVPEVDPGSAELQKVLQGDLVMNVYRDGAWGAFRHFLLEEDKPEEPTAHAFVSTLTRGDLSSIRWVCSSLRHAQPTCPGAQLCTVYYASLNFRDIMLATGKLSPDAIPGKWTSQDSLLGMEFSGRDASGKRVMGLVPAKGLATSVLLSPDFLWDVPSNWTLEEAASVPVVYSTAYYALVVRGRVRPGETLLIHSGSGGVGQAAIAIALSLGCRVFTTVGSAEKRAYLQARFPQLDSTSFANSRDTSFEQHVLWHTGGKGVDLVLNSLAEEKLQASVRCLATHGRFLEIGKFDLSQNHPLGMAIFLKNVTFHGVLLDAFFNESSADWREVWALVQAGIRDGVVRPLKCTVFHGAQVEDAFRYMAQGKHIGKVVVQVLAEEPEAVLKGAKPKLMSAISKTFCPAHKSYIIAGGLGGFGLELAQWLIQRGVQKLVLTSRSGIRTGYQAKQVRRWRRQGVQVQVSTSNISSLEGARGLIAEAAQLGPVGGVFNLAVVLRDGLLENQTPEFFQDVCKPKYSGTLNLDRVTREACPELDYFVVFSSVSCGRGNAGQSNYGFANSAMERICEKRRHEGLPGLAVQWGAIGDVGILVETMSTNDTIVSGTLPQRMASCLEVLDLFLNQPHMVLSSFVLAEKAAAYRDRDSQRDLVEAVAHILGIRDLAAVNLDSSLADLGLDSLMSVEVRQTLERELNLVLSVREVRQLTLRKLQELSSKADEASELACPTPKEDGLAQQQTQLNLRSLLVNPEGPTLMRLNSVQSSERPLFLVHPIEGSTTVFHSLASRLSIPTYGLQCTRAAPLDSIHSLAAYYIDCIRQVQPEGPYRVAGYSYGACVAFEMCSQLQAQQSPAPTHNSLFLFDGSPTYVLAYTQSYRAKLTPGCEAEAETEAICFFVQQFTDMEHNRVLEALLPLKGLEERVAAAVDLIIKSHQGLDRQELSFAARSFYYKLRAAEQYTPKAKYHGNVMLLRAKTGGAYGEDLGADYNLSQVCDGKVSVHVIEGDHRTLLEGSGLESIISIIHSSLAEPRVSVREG
aDG glyco act – alpha-DG glycosylation activation; Pro5-aDG cells, alpha-DG glycosylation AlphaScreen (IIH6); 0% Pro5, 100% B10-LARGE cell signal; activation, % at 10 µM; 360,000 tested, 0.22% active;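 active = activation of at least 8% versus controls, or a plate z-score of at least 8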;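 note: Pro5 are CHO cells carrying HIG-tagged alpha-DG that lacks glycosylation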
FAS-TE inh conf – confirmation of human fatty acid synthase thioesterase inhibitors | shares compounds with FAS TE block | recombinant FAS-TE, OMFH fluorogenic substrate, fluorescence | inhibition, % at 15 µM | 2,300 tested, 45% active | AID 624325;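 active = compounds inhibiting the enzyme by at least 50% at 15 µM in any one of the replicates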;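 note: 0% = enzyme with DMSO only and 100% = wells lacking enzyme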
The depositor's hits bear a star; i = inactive; nt = no result given.

SMILES	H9c2 protect	TAG inh	Calpain2 inh	MIN6 prolif	FAS TE block	aDG glyco act	FAS-TE inh conf
CCCNC(=O)/C(=C/c1cn(S(=O)(=O)N(C)C)c2ccccc12)NC(=O)c1ccc(OC)cc1	1.2	-11.5	-29.5	-1.4	80.9*	-0.2	87.6*
CCCCNC(=O)C(NC(=O)c1ccc(=O)[nH]c1)C(=O)c1ccccc1 (centres undefined)	2.5	nt	nt	nt	-5.8	-0.1	nt
COc1ccc2nc3c(cc2c1)c(NC(=O)CC(C)C)nn3CC(C)C	5.0	nt	nt	0.4	9.9	0.7	nt
Cc1ccc(S(=O)(=O)N2C[C@H]3[C@H]4C(=O)N(C5CCCCC5)C(=O)[C@H]4CC(=O)[C@H]3[C@@H]2c2cccc3ccccc23)cc1	4.2	nt	nt	nt	97.4*	-0.3	9.6
C=CCn1c(=S)[nH]c2cc(C(=O)N3CCN(c4ccccc4OC)CC3)ccc2c1=O	5.8	4.9	nt	0.3	54.1*	0.0	57.6*
CN(C)CCNC(=O)COc1cccc2c1OC(C)(C)C2	5.3	8.1	-29.1	0.9	-2.7	0.2	nt
C[C@@]12C(=O)Nc3cc(Cl)ccc3C(=O)N1[C@H]1c3cc(Br)ccc3OC[C@@H]1[C@@H]2c1ccccc1	-2.6	53.3*	nt	-8.6	80.2*	0.0	8.0
Cc1ccc(C(=O)NNc2ncnc3c2cnn3C)cc1	-0.9	-3.2	-9.8	-1.4	-5.3	-0.1	nt
C[C@@H]1COc2cc(N3CC[C@H](O)C3)ccc2S(=O)(=O)N1	nt	nt	nt	nt	-11.9	0.1	nt
CCn1c(C)nc2cc(S(N)(=O)=O)ccc21	5.3	1.6	-20.6	2.3	-7.7	-0.1	nt
O=C(Nc1cccc(S(=O)(=O)N2CCCCC2)c1)c1ccc(S(=O)(=O)C(F)F)cc1	-24.4	-27.9	-11.5	-3.8	59.4*	0.1	39.1
Cc1cccn2c(=O)c(/C=C(\C#N)S(=O)(=O)c3ccccc3)c(N3CCCCC3)nc12	-4.4	-4.0	-29.3	-3.1	54.0*	0.2	5.2
O=[N+]([O-])c1c(Nc2ccccn2)cc(Cl)c2nonc12	-16.5	112.8	-3.5	-3.9	62.2*	0.5	30.7
COc1ccc(CNC(=O)CN2C(=O)NC(C)(c3cccc4ccccc34)C2=O)cc1OC (centres undefined)	-3.7	nt	nt	-2.1	-2.0	-0.1	nt
Cc1oc(C(=O)O)cc1COc1ccc2c3c(c(=O)oc2c1C)CCC3	4.0	nt	i	-0.6	-10.9	0.4	nt
Cn1c(CNC(=O)C(Cc2ccccc2)NC(=O)c2cccc(F)c2)cc(=O)n(C)c1=O (centres undefined)	1.1	nt	nt	-2.7	-1.3	-0.1	nt
CCCN(CCC)S(=O)(=O)c1ccc(C(=O)Nc2nnc(-c3cccc(OC)c3)o2)cc1	31.0	6.6	-123.0	0.0	15.8	2.9	nt
O=C(Nc1ccc(Cc2ccncc2)cc1)c1cccc([N+](=O)[O-])c1	-6.3	nt	13.2	-3.4	66.5*	1.6	70.2*
C[C@@]12C(=O)Nc3ccc(F)cc3C(=O)N1[C@H]1c3cc(Cl)ccc3OC[C@@H]1[C@@H]2c1ccccc1	-3.4	24.2	nt	-5.9	84.7*	0.0	35.4
O=C(c1ccc(Cl)s1)N1CCN(S(=O)(=O)c2ccc(Cl)cc2)CC1	-4.2	-12.4	nt	-3.9	15.4	0.1	nt
COc1ccc(C/C(N)=N/OC(=O)c2cccc([N+](=O)[O-])c2)cc1	-5.9	nt	2.1	-4.4	54.0*	-0.4	48.1*
COc1cc(C(=O)N/N=C/c2coc3ccc(Cl)cc3c2=O)ccc1O	11.0	1.2	nt	-4.6	58.7*	0.0	65.6*
C/C(CC(=O)NCc1ccccc1Cl)=N/NC(=O)c1ccccn1	-5.1	nt	nt	0.0	-3.1	-0.1	nt
O=C(NC1CCCCCCC1)c1cc([N+](=O)[O-])ccc1Cl	9.2	18.0	nt	-3.5	66.5*	0.1	64.9*
CC1CCN(C(=O)c2[nH]cnc2C(=O)Nc2ccc(Cl)cc2)CC1	5.3	-0.8	nt	0.3	53.7*	0.2	49.2
SMILES	H9c2 protect	TAG inh	Calpain2 inh	MIN6 prolif	FAS TE block	aDG glyco act	FAS-TE inh conf
COc1ccc(/C=N/NC(=O)c2ccc(CN3c4cccc5cccc(c45)S3(=O)=O)cc2)cc1	1.6	nt	-193.6	-2.6	79.4*	-0.1	9.7
COc1ccc(-c2nnc(SCc3ccccc3)n2N)cc1	0.6	nt	-21.4	0.7	-7.7	-0.1	nt
Cc1cccc(C#CC2=CC(=O)CC(C)(C)C2)c1	-17.3	0.4	nt	nt	4.9	0.3	nt
CC(=O)Cn1cnc2scc(-c3ccc(C)c(C)c3)c2c1=O	2.0	4.0	nt	-4.0	1.3	-0.1	nt
O=C(Cc1ccc(S(=O)(=O)N2CCOCC2)s1)N1CCN(S(=O)(=O)c2ccccc2[N+](=O)[O-])CC1	-2.3	0.5	nt	nt	87.3*	0.1	83.3*
CC(C)(C)c1cc(C(=O)NNc2cc(C(F)(F)F)ccc2Cl)n(Cc2ccccc2)n1	-15.4	32.5	6.4	-4.1	54.0*	0.2	14.9
O=C(Nc1ccc(F)cc1)C(c1ccccc1)N1CCN(S(=O)(=O)c2ccc3ccccc3c2)CC1 (centres undefined)	3.8	15.7	-31.1	-2.0	85.7*	0.5	18.2
N#CC(CCc1ccccc1[N+](=O)[O-])(CCc1ccccc1[N+](=O)[O-])C(N)=O	-1.3	-6.0	nt	nt	51.9*	-0.3	46.6*
CCOc1ccc(C2CC(=O)N(Nc3ccc([N+](=O)[O-])cc3[N+](=O)[O-])C2=O)cc1 (centres undefined)	-1.0	1.4	18.9	2.4	85.9*	0.0	69.4*
CCOc1ccccc1N1CCN(C(=S)NC(=O)C23CC4CC(CC(C4)C2)C3)CC1	0.4	44.8	15.6	-2.7	51.1*	-0.1	14.8
O=C(NNS(=O)(=O)c1ccccc1)c1cnn(-c2ccccc2)c1-n1cccc1	1.6	15.2	15.6	-1.3	-4.3	0.0	nt
CC1(C)CC2CC(C)(CN2S(=O)(=O)c2ccc(C(=O)Nc3ccc(Cl)c(S(=O)(=O)N4CCOCC4)c3)cc2)C1 (centres undefined)	-15.2	nt	-58.7	-2.1	80.2*	0.5	13.3
CCOc1ccc(N=C/C=C/c2ccccc2)c(O)c1	-20.4	nt	25.1	-5.3	-3.9	2.1	nt
O=c1[nH]c2cc([N+](=O)[O-])c([N+](=O)[O-])cc2[nH]c1=O	7.6	nt	0.7	-0.5	66.0*	-0.1	73.2*
CC1CN(c2ccccn2)C(C)CN1C(=S)Nc1ccccc1 (centres undefined)	-0.8	0.9	nt	nt	-4.0	0.0	nt
CN(CC(=O)Nc1ccc(F)cc1)C(=O)CN1C(=O)NC2(CCCCC2)C1=O	1.2	0.0	nt	-2.7	-13.4	0.1	nt

Bioassay records from PubChem.
